Reference: publication PMC11006913
Positions count from the first letter of the chain named.

How the values were obtained:
Assay in all cases: PBM; 200 nM protein, PBS
Details in all cases: dsDNA, one strand shown
NKX2-4 [1] = biological target: T1, NKX2-4 (Homo sapiens, UniProt Q9H2Z4 175-261, P217L)
T1 sequence: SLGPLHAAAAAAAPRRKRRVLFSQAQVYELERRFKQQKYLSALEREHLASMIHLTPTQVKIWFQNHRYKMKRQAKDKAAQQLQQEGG

VENTX [2] = biological target: T2, VENTX (Homo sapiens, UniProt O95231 78-163, R121Q)
T2 sequence: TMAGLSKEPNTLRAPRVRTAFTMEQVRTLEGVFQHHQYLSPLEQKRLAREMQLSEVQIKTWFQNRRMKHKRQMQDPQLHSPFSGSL

HOXB9 [3] = biological target: HOXB9 (Homo sapiens, UniProt P17482 171-250, T197M)
VENTX [4] = biological target: T3, VENTX (Homo sapiens, UniProt O95231 78-163)
T3 sequence: T2 sequence with Q44R

NKX2-4 [5] = biological target: T4, NKX2-4 (Homo sapiens, UniProt Q9H2Z4 175-261, T231S)
T4 sequence: T1 sequence with L43P, T57S

VENTX [6] = biological target: T5, VENTX (Homo sapiens, UniProt O95231 78-163, Y115F)
T5 sequence: T2 sequence with Y38F, Q44R

NKX2-4 [7] = biological target: T6, NKX2-4 (Homo sapiens, UniProt Q9H2Z4 175-261)
T6 sequence: T1 sequence with L43P

HOXB9 [8] = biological target: HOXB9 (Homo sapiens, UniProt P17482 171-250)
NKX2-4 [9] = biological target: T7, NKX2-4 (Homo sapiens, UniProt Q9H2Z4 175-261, R246Q)
T7 sequence: T1 sequence with L43P, R72Q

HOXB9 [10] = biological target: HOXB9 (Homo sapiens, UniProt P17482 171-250, R186Q)
HOXA4 [11] = biological target: HOXA4 (Homo sapiens, UniProt Q00056 201-287, W262R)
HOXC9 [12] = biological target: HOXC9 (Homo sapiens, UniProt P31274 178-260, K195R)
HOXA4 [13] = biological target: HOXA4 (Homo sapiens, UniProt Q00056 201-287, R217L)
HOXC9 [14] = biological target: HOXC9 (Homo sapiens, UniProt P31274 178-260)
MSX2 [15] = biological target: MSX2 (Homo sapiens, UniProt P35548 130-214, R199I)
HOXC9 [16] = biological target: HOXC9 (Homo sapiens, UniProt P31274 178-260, R193K)
HOXA4 [17] = biological target: HOXA4 (Homo sapiens, UniProt Q00056 201-287)
MSX2 [18] = biological target: MSX2 (Homo sapiens, UniProt P35548 130-214)
HOXC9 [19] = biological target: HOXC9 (Homo sapiens, UniProt P31274 178-260, R222W)
MSX2 [20] = biological target: MSX2 (Homo sapiens, UniProt P35548 130-214, F161Y)
HOXA4 [21] = biological target: HOXA4 (Homo sapiens, UniProt Q00056 201-287, W262F)
CRX [22] = biological target: CRX (Homo sapiens, UniProt O43186 26-111)
CRX [23] = biological target: CRX (Homo sapiens, UniProt O43186 26-111, E42D)
CRX [24] = biological target: CRX (Homo sapiens, UniProt O43186 26-111, R41L)
PITX2 = PITX2 (Homo sapiens, UniProt Q99697 72-157)

CRX (Homo sapiens, UniProt O43186 26-111), sequence (O43186 26-111): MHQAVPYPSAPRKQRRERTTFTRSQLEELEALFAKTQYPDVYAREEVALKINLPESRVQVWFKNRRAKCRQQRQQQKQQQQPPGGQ
CRX (Homo sapiens, UniProt O43186 26-111, R41L), sequence (O43186 26-111 R41L): as the sequence (O43186 26-111) above, with R16L counted along it
CRX (Homo sapiens, UniProt O43186 26-111, E42D), sequence (O43186 26-111 E42D): as the sequence (O43186 26-111) above, with E17D counted along it
HOXC9 (Homo sapiens, UniProt P31274 178-260), sequence (P31274 178-260): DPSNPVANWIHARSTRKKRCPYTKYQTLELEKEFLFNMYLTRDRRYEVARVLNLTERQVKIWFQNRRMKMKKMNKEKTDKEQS
HOXA4 (Homo sapiens, UniProt Q00056 201-287, W262F), sequence (Q00056 201-287 W262F): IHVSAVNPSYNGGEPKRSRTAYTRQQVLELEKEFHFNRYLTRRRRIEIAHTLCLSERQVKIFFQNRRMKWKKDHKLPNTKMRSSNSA
MSX2 (Homo sapiens, UniProt P35548 130-214, R199I), sequence (P35548 130-214 R199I): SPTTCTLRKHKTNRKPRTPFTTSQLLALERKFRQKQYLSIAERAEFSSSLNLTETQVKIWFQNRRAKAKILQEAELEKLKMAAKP
MSX2 (Homo sapiens, UniProt P35548 130-214), sequence (P35548 130-214): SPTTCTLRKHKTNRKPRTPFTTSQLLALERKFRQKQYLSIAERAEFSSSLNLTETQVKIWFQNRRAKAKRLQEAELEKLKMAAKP
HOXB9 (Homo sapiens, UniProt P17482 171-250), sequence (P17482 171-250): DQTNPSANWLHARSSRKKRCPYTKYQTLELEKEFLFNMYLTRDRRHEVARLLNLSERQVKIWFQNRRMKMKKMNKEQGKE
HOXC9 (Homo sapiens, UniProt P31274 178-260, R193K), sequence (P31274 178-260 R193K): as the sequence (P31274 178-260) above, with R16K counted along it
HOXA4 (Homo sapiens, UniProt Q00056 201-287, W262R), sequence (Q00056 201-287 W262R): as the sequence (Q00056 201-287 W262F) above, with F62R counted along it
HOXC9 (Homo sapiens, UniProt P31274 178-260, R222W), sequence (P31274 178-260 R222W): as the sequence (P31274 178-260) above, with R45W counted along it
HOXA4 (Homo sapiens, UniProt Q00056 201-287), sequence (Q00056 201-287): as the sequence (Q00056 201-287 W262F) above, with F62W counted along it
HOXC9 (Homo sapiens, UniProt P31274 178-260, K195R), sequence (P31274 178-260 K195R): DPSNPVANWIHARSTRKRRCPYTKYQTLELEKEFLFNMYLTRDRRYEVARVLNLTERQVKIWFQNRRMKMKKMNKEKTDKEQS
HOXB9 (Homo sapiens, UniProt P17482 171-250, R186Q), sequence (P17482 171-250 R186Q): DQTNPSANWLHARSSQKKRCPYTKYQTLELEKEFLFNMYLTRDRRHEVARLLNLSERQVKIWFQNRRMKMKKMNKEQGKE
HOXA4 (Homo sapiens, UniProt Q00056 201-287, R217L), sequence (Q00056 201-287 R217L): as the sequence (Q00056 201-287 W262F) above, with R17L, F62W counted along it
MSX2 (Homo sapiens, UniProt P35548 130-214, F161Y), sequence (P35548 130-214 F161Y): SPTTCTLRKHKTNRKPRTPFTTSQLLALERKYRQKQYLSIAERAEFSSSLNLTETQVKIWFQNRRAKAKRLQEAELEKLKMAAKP
HOXB9 (Homo sapiens, UniProt P17482 171-250, T197M), sequence (P17482 171-250 T197M): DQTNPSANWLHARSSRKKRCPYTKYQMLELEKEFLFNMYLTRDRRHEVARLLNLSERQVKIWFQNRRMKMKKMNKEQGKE

CACCGCGG
binding signal (NKX2-4 [1]): 9.48 upbm affinity estimate (log intensity, higher = more binding, comparable within an allelic series)
binding signal (VENTX [2]): 8.21 upbm affinity estimate (log intensity, higher = more binding, comparable within an allelic series)
binding signal (HOXB9 [3]): 8.56 upbm affinity estimate (log intensity, higher = more binding, comparable within an allelic series)
binding signal (VENTX [4]): 8.03 upbm affinity estimate (log intensity, higher = more binding, comparable within an allelic series)
binding signal (NKX2-4 [5]): 9.5 upbm affinity estimate (log intensity, higher = more binding, comparable within an allelic series)
binding signal (VENTX [6]): 8.12 upbm affinity estimate (log intensity, higher = more binding, comparable within an allelic series)
binding signal (NKX2-4 [7]): 9.48 upbm affinity estimate (log intensity, higher = more binding, comparable within an allelic series)
binding signal (HOXB9 [8]): 8.55 upbm affinity estimate (log intensity, higher = more binding, comparable within an allelic series)
binding signal (NKX2-4 [9]): 9.54 upbm affinity estimate (log intensity, higher = more binding, comparable within an allelic series)
binding signal (HOXB9 [10]): 8.55 upbm affinity estimate (log intensity, higher = more binding, comparable within an allelic series)

GCGACCGC
binding signal (NKX2-4 [1]): 9.58 upbm affinity estimate (log intensity, higher = more binding, comparable within an allelic series)
binding signal (HOXA4 [11]): 9.61 upbm affinity estimate (log intensity, higher = more binding, comparable within an allelic series)
binding signal (HOXC9 [12]): 9.65 upbm affinity estimate (log intensity, higher = more binding, comparable within an allelic series)
binding signal (NKX2-4 [5]): 9.41 upbm affinity estimate (log intensity, higher = more binding, comparable within an allelic series)
binding signal (NKX2-4 [7]): 9.53 upbm affinity estimate (log intensity, higher = more binding, comparable within an allelic series)
binding signal (HOXA4 [13]): 9.65 upbm affinity estimate (log intensity, higher = more binding, comparable within an allelic series)
binding signal (HOXC9 [14]): 9.71 upbm affinity estimate (log intensity, higher = more binding, comparable within an allelic series)
binding signal (MSX2 [15]): 9.49 upbm affinity estimate (log intensity, higher = more binding, comparable within an allelic series)
binding signal (HOXC9 [16]): 9.6 upbm affinity estimate (log intensity, higher = more binding, comparable within an allelic series)
binding signal (HOXA4 [17]): 9.86 upbm affinity estimate (log intensity, higher = more binding, comparable within an allelic series)
binding signal (MSX2 [18]): 9.38 upbm affinity estimate (log intensity, higher = more binding, comparable within an allelic series)
binding signal (NKX2-4 [9]): 9.69 upbm affinity estimate (log intensity, higher = more binding, comparable within an allelic series)
binding signal (HOXC9 [19]): 9.64 upbm affinity estimate (log intensity, higher = more binding, comparable within an allelic series)
binding signal (MSX2 [20]): 9.56 upbm affinity estimate (log intensity, higher = more binding, comparable within an allelic series)
binding signal (HOXA4 [21]): 9.79 upbm affinity estimate (log intensity, higher = more binding, comparable within an allelic series)

ACACTACC
binding signal (CRX [22]): 8.32 upbm affinity estimate (log intensity, higher = more binding, comparable within an allelic series)
binding signal (CRX [23]): 8.19 upbm affinity estimate (log intensity, higher = more binding, comparable within an allelic series)
binding signal (CRX [24]): 8.34 upbm affinity estimate (log intensity, higher = more binding, comparable within an allelic series)

CGCTAATC
binding signal (CRX [22]): 12.8 upbm affinity estimate (log intensity, higher = more binding, comparable within an allelic series)
binding signal (PITX2): 12.2 upbm affinity estimate (log intensity, higher = more binding, comparable within an allelic series)
binding signal (CRX [24]): 12.3 upbm affinity estimate (log intensity, higher = more binding, comparable within an allelic series)

GGGCGCAC
binding signal (CRX [22]): 7.78 upbm affinity estimate (log intensity, higher = more binding, comparable within an allelic series)
binding signal (CRX [23]): 7.93 upbm affinity estimate (log intensity, higher = more binding, comparable within an allelic series)
binding signal (CRX [24]): 7.95 upbm affinity estimate (log intensity, higher = more binding, comparable within an allelic series)
